{"source": "PubChem BioAssay AID687014", "about": "(The Scripps Research Institute Molecular Screening Center, 2013)", "note": "The whole screen tested about 370,000 compounds, of which about 6,800 (1.8%) were called active.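 How the source made its calls: active means activation above a cutoff set at the mean of all screened compounds plus 3 SD (cut at about 10% in these data); inactive means the rest.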 The sample as a whole holds a higher share of actives than the screen did.", "data": [{"tested_on": "Nuclear hormone receptor DAF-12 (Heterodera glycines), GAL4 fusion", "test": "hgDAF-12 GAL4 fusion reporter activation – cell-based, luminescence, HEK293, UAS-luciferase, primary screen (AID 687014);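 further: 0% = DMSO wells and 100% = sodium butyrate wells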", "details": "HEK293 GAL4-hgDAF12 UAS-luciferase reporter, agonist luminescence; at 6.8 µM; active compounds read high; normalized to butyrate control", "values": [{"smiles": "NC1=NN(c2cccc(C(=O)O)c2)C(=O)C1", "activation": "0.87% (inactive)"}, {"smiles": "O=C(CSc1nnc(-c2ccccc2)n1Cc1ccco1)Nc1ccccc1-c1ccccc1", "activation": "0.11% (inactive)"}, {"smiles": "O=C(NCc1ccccc1)[C@H]1CCCN1C(=O)[C@H]1CCCN1C(=O)N1CCOCC1", "activation": "-0.79% (inactive)"}, {"smiles": "COc1cc(NC(=O)CN(C)S(=O)(=O)c2ccc3nc(C)sc3c2)cc(OC)c1", "activation": "-1.83% (inactive)"}, {"smiles": "Cn1c(=NC(=O)C2CC2)sc2cc(F)cc(F)c21", "activation": "14% (active)"}, {"smiles": "CN1CCN(/N=C/c2ccc(-c3ccc([N+](=O)[O-])cc3)o2)CC1", "activation": "10.5% (active)"}, {"smiles": "O=C(Nc1ccn(Cc2ccccc2F)n1)c1ccc(COc2ccc(Cl)cc2Cl)o1", "activation": "-5.91% (inactive)"}, {"smiles": "CCc1ccccc1NC(=O)CSc1nnc(-c2cccs2)o1", "activation": "2.52% (inactive)"}, {"smiles": "O=[N+]([O-])c1ccc2c(c1)Nc1nc3ccccc3nc1N2", "activation": "27.2% (active)"}, {"smiles": "COc1ccc(CN2C/C(=C/c3ccccc3)N3C(=O)C[C@@H](c4ccccc4)N=C23)c(OC)c1", "activation": "1.14% (inactive)"}, {"smiles": "O=C(Cn1nnc(-c2ccccc2)n1)NC(=O)NC1CCCC1", "activation": "4.87% (inactive)"}, {"smiles": "COc1ccc(/C=N/Nc2ncnc3sc4c(c23)CCCC4)cc1O", "activation": "5.98% (inactive)"}, {"smiles": "COc1ccc(C(=O)Nc2nncs2)c(OC)c1", "activation": "10.4% (active)"}, {"smiles": "CCOc1ccc(/C=N\\NC(=O)c2c(C)nc3cc(C)ccn23)cc1", "activation": "-0.25% (inactive)"}, {"smiles": "CC(=O)Nc1cccc(-c2csc(Nc3cccc(C)n3)n2)c1", "activation": "16.6% (active)"}, {"smiles": "Cc1nc2cc(NCc3cccs3)ccc2n1C", "activation": "8.48% (inactive)"}, {"smiles": "CC(=O)Nc1ccc(-c2nc3ccccc3o2)cc1", "activation": "14.1% (active)"}, {"smiles": "O=C(NCCOc1ccccc1)c1ccccc1", "activation": "14.6% (active)"}, {"smiles": "NS(=O)(=O)c1cc(C(=O)NCCOc2ccccc2)c(Cl)cc1Cl", "activation": "-5.7% (inactive)"}, {"smiles": "COc1cccc(N(CC(=O)NC2CCCC2)C(=O)Cn2nnc(-c3ccc(C)o3)n2)c1", "activation": "0.01% (inactive)"}, {"smiles": "Cc1nc2nc[nH]n2c(=O)c1C/C=C/c1ccccc1", "activation": "-0.77% (inactive)"}, {"smiles": "CCSc1ccccc1C(=O)NCc1ccc(OC)cc1", "activation": "-1.12% (inactive)"}, {"smiles": "COCCNC(=O)CSc1nc2sccc2c(=O)n1-c1ccccc1", "activation": "-2.26% (inactive)"}, {"smiles": "O=C(c1c[nH]c2ccccc12)N1CCC(Oc2cccnc2)CC1", "activation": "4.09% (inactive)"}, {"smiles": "CN(Cc1nc2ccc(F)cc2[nH]1)Cc1nc(CC2CC2)no1", "activation": "-0.98% (inactive)"}, {"smiles": "CCc1c(C)nc2cc(C)[nH]n2c1=O", "activation": "-1.41% (inactive)"}, {"smiles": "COc1ccc(N(CC(=O)NCc2ccc(F)cc2)C(=O)CCC(=O)Nc2nccs2)cc1", "activation": "1.39% (inactive)"}, {"smiles": "N#Cc1c(N)nc2c(c1N)CC(C(F)(F)F)O2", "note": "(stereo not drawn)", "activation": "2.74% (inactive)"}, {"smiles": "C=CCN1C(C(=O)OC)CN(Cc2cn(Cc3ccccc3)nn2)CCS1(=O)=O", "note": "(stereo not drawn)", "activation": "0.93% (inactive)"}, {"smiles": "O=C1CCC2(CCC(c3ccc(Cl)cc3)CC2)N1CCO", "note": "(stereo not drawn)", "activation": "-4.23% (inactive)"}, {"smiles": "O=C(CSc1nc2ccccc2s1)N=Nc1c(O)[nH]c2ccccc12", "activation": "-2.84% (inactive)"}, {"smiles": "COc1ccc(C(=O)Nc2ccc(-n3nncc3C(C)(C)C)cc2)cc1", "activation": "-2.44% (inactive)"}, {"smiles": "COc1ccc(OCc2cc(C(=O)N3CCCC3)no2)c2ccccc12", "activation": "7.54% (inactive)"}, {"smiles": "N[C@@H](Cc1ccccc1)C(=O)N1CCOCC1", "activation": "0.96% (inactive)"}, {"smiles": "O=C(NN=Cc1ccc2c(c1)CCC2)c1ccccc1O", "activation": "14.7% (active)"}, {"smiles": "Cc1cnc(C(=O)OCC(=O)N2CCc3ccccc32)cn1", "activation": "1.4% (inactive)"}, {"smiles": "COc1ccc(-n2c(SCC(=O)Nc3ccc(C)c(Cl)c3)nc3ccccc3c2=O)cc1", "activation": "-4.03% (inactive)"}, {"smiles": "COc1ccc(C(=O)NNC(=O)c2cnccn2)cc1[N+](=O)[O-]", "activation": "2.33% (inactive)"}, {"smiles": "Cn1c(=NC(=O)c2cnccn2)sc2ccccc21", "activation": "9.34% (inactive)"}, {"smiles": "O=C(N/N=C/c1cccc2cccnc12)[C@H]1C[C@@H]1c1ccccc1", "activation": "-1.03% (inactive)"}, {"smiles": "c1cncc(CNc2ccnc(-c3ccc4c(c3)OCO4)n2)c1", "activation": "8.09% (inactive)"}, {"smiles": "C[C@H]1CN([C@@H](C)CO)C(=O)CCCn2nncc2CO[C@@H]1CN(C)C(=O)Nc1ccc(N2CCN(C)CC2)cc1", "activation": "-1.55% (inactive)"}, {"smiles": "O=C(NCc1ccco1)c1ccc(NS(=O)(=O)c2cccc([N+](=O)[O-])c2)cc1", "activation": "0.98% (inactive)"}, {"smiles": "C/C(=N/NC(=O)c1ccn(C)n1)c1ccncc1", "activation": "7.12% (inactive)"}, {"smiles": "COc1ccc(CNC(=O)COC(=O)c2sccc2C)cc1OC", "activation": "0.76% (inactive)"}, {"smiles": "O=C(O)c1ccc(N=NN2CCOCC2)cc1", "activation": "10.6% (active)"}, {"smiles": "O=C(OCCN1CCOCC1)C1(c2ccccc2)CCCCC1", "activation": "-2.44% (inactive)"}, {"smiles": "CCCCN1CCN(C(=O)c2ccc3c(c2)NC(=O)C(C)(C)O3)CC1", "activation": "1.81% (inactive)"}, {"smiles": "O=C(CSc1nc2ccccc2s1)NN=Cc1ccc(O)cc1O", "activation": "-1.39% (inactive)"}, {"smiles": "CC(C)N1CCCCC(NC(=O)C(C)(C)C)C1=O", "note": "(stereo not drawn)", "activation": "0.58% (inactive)"}, {"smiles": "C=C(C)C1CC23C(=O)C4(C(=O)c5ccccc5)C[C@@]5(C)CCC(CC2C1(C)C)(C4=O)C35OC", "note": "(stereo partly drawn)", "activation": "-0.57% (inactive)"}, {"smiles": "CCN(c1ccccc1)S(=O)(=O)c1cc(C(=O)NCc2ccccn2)ccc1C", "activation": "0.44% (inactive)"}, {"smiles": "O=C(Cn1c(N2CCN(C/C=C/c3ccccc3)CC2)nc2ccccc21)c1ccccc1", "activation": "-0.26% (inactive)"}, {"smiles": "COC(=O)[C@]12C[C@H](CC(=O)NCCc3ccccc3OC)C(=O)N(Cc3ccccc3)C1=C[C@H](C(C)C)O[C@@H]2C1CC1", "activation": "-1.92% (inactive)"}, {"smiles": "CC1CC(C)CN(CCC(=O)Nc2ccc3c(c2)CCC3)C1", "note": "(stereo not drawn)", "activation": "-2.86% (inactive)"}, {"smiles": "Cc1ccc2nc(-c3ccccc3)c(CC3CCCCC3)n2c1", "activation": "15.8% (active)"}, {"smiles": "CCOC(=O)C1(Cc2ccccc2)CCN(Cc2cn(C(C)=O)c3ccccc23)CC1", "activation": "1.22% (inactive)"}, {"smiles": "O=C(Nc1ccccc1F)c1ccc(S(=O)(=O)N2CCCCCC2)cc1", "activation": "4.61% (inactive)"}, {"smiles": "CN(CCc1ccccc1)C(=O)Cn1nc(-c2ccccc2)ccc1=O", "activation": "1.22% (inactive)"}, {"smiles": "Cc1cc(N)n2nc(-c3ccc(C(C)(C)C)cc3)cc2n1", "activation": "20% (active)"}, {"smiles": "Cc1ccccc1NC(=O)Cn1nnc(-c2ccccc2F)n1", "activation": "-1.63% (inactive)"}, {"smiles": "NC(=O)c1c(NC(=O)CSc2nnc(-c3ccco3)n2N)sc2c1CCCC2", "activation": "0.59% (inactive)"}, {"smiles": "Cc1ccc(NC(=O)CC2C(=O)N(Cc3ccccc3)C(=S)N2NC(=O)c2cccc(F)c2)c(C)c1", "note": "(stereo not drawn)", "activation": "-3.58% (inactive)"}, {"smiles": "Clc1ccc(C(Cn2ccnc2)OCc2ccsc2Cl)c(Cl)c1", "note": "(stereo not drawn)", "activation": "-0.6% (inactive)"}, {"smiles": "CCSc1nsc(NC(=O)Nc2cccc(C(C)=O)c2)n1", "activation": "8.65% (inactive)"}, {"smiles": "COc1ccccc1CCNS(=O)(=O)c1cc2c3c(c1)C(C)C(=O)N3CCC2", "note": "(stereo not drawn)", "activation": "-1.65% (inactive)"}, {"smiles": "Cc1ccccc1CS(=O)(=O)Cc1ccc(C(=O)Nc2ccc(Cl)cc2)o1", "activation": "-3.81% (inactive)"}, {"smiles": "S=C(NN=Cc1ccccn1)Nc1ccccn1", "activation": "14.5% (active)"}, {"smiles": "O=C(Nc1ncccc1O)c1ccc(C(=O)c2ccccc2)cc1", "activation": "85% (active)"}, {"smiles": "Cc1cccc(OCC(=O)OCC(=O)Nc2ccc(Cl)cn2)c1", "activation": "0.27% (inactive)"}, {"smiles": "Fc1cc(F)c2nc(N3CCOCC3)sc2c1", "activation": "11.6% (active)"}, {"smiles": "Cc1cc(Br)ccc1NC(=S)NC1CCCC1", "activation": "1.25% (inactive)"}, {"smiles": "COc1cccc(-c2nnc(N(C)C(=O)c3ccno3)s2)c1", "activation": "3.08% (inactive)"}, {"smiles": "CC[C@H](NC(=O)[C@H](Cc1ccccc1)NC(=O)[C@H]1O[C@@H](n2cnc3c(=O)[nH]c(N)nc32)[C@H](O)[C@@H]1O)c1ccccc1", "activation": "-0.43% (inactive)"}, {"smiles": "O=C(NC1CCCC1)C(c1ccccn1)N(C(=O)c1csnn1)C1CCCC1", "note": "(stereo not drawn)", "activation": "-0.77% (inactive)"}, {"smiles": "O=C(CCc1ccccc1)Nc1ncc([N+](=O)[O-])s1", "activation": "11.2% (active)"}, {"smiles": "CC(C)(C)c1ccc(/C=C/C(=O)NCCCn2ccnc2)cc1", "activation": "3.86% (inactive)"}, {"smiles": "CN(CC(=O)Nc1c(Cl)cccc1Cl)C(=O)CC1OC(=O)c2ccccc21", "note": "(stereo not drawn)", "activation": "-1.08% (inactive)"}, {"smiles": "CCS(=O)(=O)c1ccc2oc(SCC(=O)N3c4ccccc4CC3C)nc2c1", "note": "(stereo not drawn)", "activation": "-2.27% (inactive)"}, {"smiles": "O=C(Nc1ccc2nc3n(c(=O)c2c1)CCCC3)c1ccc(Cl)nc1", "activation": "1.23% (inactive)"}, {"smiles": "CC(=O)c1sc(N/N=C\\c2ccc(C)cc2)nc1C", "activation": "11.2% (active)"}, {"smiles": "COc1ccc(N2CCN(CCNS(=O)(=O)c3ccc(Cl)s3)CC2)cc1", "activation": "2.51% (inactive)"}, {"smiles": "COc1ccc(-n2c(SCC(=O)Nc3ccc4cn[nH]c4c3)nnc2-c2cccnc2)cc1", "activation": "-0.21% (inactive)"}, {"smiles": "O=C1NC[C@H](CCCCN2C[C@H](Cc3ccc(O)cc3)N(CCc3ccccc3)C(=O)C2=O)N(CCc2ccccc2)C1=O", "activation": "-1.46% (inactive)"}, {"smiles": "O=C(CSc1nc2ccccc2o1)N/N=C/c1ccccc1C(=O)O", "activation": "1.68% (inactive)"}, {"smiles": "CSCCC(NC(=O)c1ccco1)C(=O)NCCc1ccc(F)cc1", "note": "(stereo not drawn)", "activation": "0.46% (inactive)"}, {"smiles": "O=C(Nc1ccon1)c1sc2ccccc2c1Cl", "activation": "11.2% (active)"}, {"smiles": "COC(=O)c1c(-c2ccc(OC)cc2)c2c(c3c4ccccc4n(S(=O)(=O)c4ccc(C)cc4)c13)C(=O)N(C)C2", "activation": "-0.11% (inactive)"}]}]}
